Test results published in PubChem BioAssay.
The source made the active and inactive calls. Unless noted, the rule behind the calls is not given here.

What was measured:
[1] = tested on: Wnt5a (protein binding on small-molecule microarray); assay: Wnt5a binders on small-molecule microarray, primary screen, biophysical, 635/667 nm fluorescence (AID 1142); settings: 635 nm fluorescence, higher = more signal;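 note: fluorescence read at 667 nm with signal to noise per printed feature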
[2] = cell viability in Huh7 cells, primary screen, cytotoxicity control for HCV replication inhibitor project, CellTiter-Glo luminescence, basal, 48 h (AID 1143); settings: Huh7 HCV replicon, higher = more signal, called active from +8 up or from −8 down;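 note: Huh7 hepatoma cells carrying a hepatitis C replication reporter with no stimulus; test concentration not given here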
[3] = P. aeruginosa biofilm formation inhibitors, primary screen, PAO1 strain, BacTiter-Glo luminescence, LB-PBS (AID 1144); settings: 12 h, higher = more signal
[4] = CREB reporter modulators without forskolin, primary screen, cell-based, PC12, CRE-LacZ reporter, unstimulated (AID 1145); settings: no forskolin, luminescence, 4.5 h, higher = more signal, called active from +8 up or from −8 down
[5] = CREB reporter modulators under forskolin, primary screen, cell-based, PC12, CRE-LacZ reporter, forskolin-stimulated (AID 1146); settings: luminescence, 4.5 h, higher = more signal, called active from +8 up or from −8 down;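 note: PC12 cells with 6xCRE LacZ reporter stimulated by forskolin 10 µM; beta-galactosidase reporter signal reflecting CREB driven transcription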
[6] = target: Streptavidin (Streptomyces avidinii) (UniProt P22629); assay: streptavidin binders on small-molecule microarray, primary screen, artefact control for SMM compound annotation, biophysical, 635/667 nm fluorescence (AID 1147); settings: streptavidin binding, higher = more signal;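 note: signal reflects streptavidin binding to arrayed compounds as a control protein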
[7] = small-molecule binders of probe aInhba, primary screen, biochemical, small-molecule microarray, 635/667 nm fluorescence (AID 1148); settings: higher = more signal;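 note: score merges 667nm spot fluorescence with signal-to-noise for antibody binding to printed compounds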
[8] = target: Torsin-1A (Homo sapiens) (UniProt O14656); assay: torsin A binders from cell lysate, primary screen, small-molecule microarray, wild-type, 635/667 nm (AID 1149); settings: COS7 hTOR1A-WT lysate, 635 nm fluorescence, higher = more signal
[9] = target: Torsin-1A (Homo sapiens) (UniProt O14656); assay: small-molecule binders of mutant TOR1A in lysate, primary screen, cell lysate, small-molecule microarray, COS7 lysate, 635/667 nm fluorescence (AID 1150); settings: COS7 hTOR1A mutant lysate, 635 nm fluorescence, higher = more signal;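 note: score pools 667 nm emission and signal to noise measuring lysate protein binding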
[10] = tested on: Sonic hedgehog protein (Shh); assay: small-molecule binders of Shh protein, primary screen, biochemical, small-molecule microarray, 635/667 nm fluorescence (AID 1151); settings: small-molecule microarray binding, 635 nm fluorescence; higher = more signal;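 note: Shh protein binding to compounds spotted on small-molecule microarray slides; score combines spot fluorescence intensity with signal-to-noise across triplicate slides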

Chain of Streptavidin (Streptomyces avidinii) (P22629 whole entry, looked up): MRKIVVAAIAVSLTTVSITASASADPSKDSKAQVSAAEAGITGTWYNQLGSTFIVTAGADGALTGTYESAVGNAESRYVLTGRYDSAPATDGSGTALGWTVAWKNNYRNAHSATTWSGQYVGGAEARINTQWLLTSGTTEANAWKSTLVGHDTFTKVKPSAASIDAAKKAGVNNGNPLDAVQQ
Chain of Torsin-1A (Homo sapiens) (O14656 whole entry, looked up): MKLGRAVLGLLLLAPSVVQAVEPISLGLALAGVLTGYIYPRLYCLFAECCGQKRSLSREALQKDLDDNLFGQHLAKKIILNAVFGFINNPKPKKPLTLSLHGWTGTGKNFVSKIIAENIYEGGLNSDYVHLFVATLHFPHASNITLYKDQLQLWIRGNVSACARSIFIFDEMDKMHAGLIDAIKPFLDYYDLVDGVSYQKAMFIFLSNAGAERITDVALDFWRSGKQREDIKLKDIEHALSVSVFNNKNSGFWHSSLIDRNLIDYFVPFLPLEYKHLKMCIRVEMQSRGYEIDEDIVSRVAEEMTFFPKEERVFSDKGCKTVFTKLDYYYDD

Row | SMILES | composite z-score [1] | z-score [2] | z-score [3] | z-score [4] | z-score [5] | composite z-score [6] | composite z-score [7] | composite z-score [8] | composite z-score [9] | composite z-score [10]
1 | COC(=O)[C@H](C)NC(=O)CCC1CC(OC(=O)NCc2cccc3ccccc23)CC2(CCCC(COC(=O)NCC(c3ccccc3)c3ccccc3)O2)O1 (stereo not given in full) | 0.345 | -0.145 (inactive) | -0.155 (inactive) | -0.437 (inactive) | 2.17 (inactive) | -0.244 | -0.11 | 0.113 | 0.452 | 0.759
2 | CO[C@H]1COC(=O)[C@@H](C)COC(=O)[C@@H](OCc2ccccc2)C=C[C@@H]1C | 0.007 | -0.0174 (inactive) | 0.304 (inactive) | -0.0293 (inactive) | -0.803 (inactive) | -0.136 | -0.016 | 0.743 | -0.253 | 0.214
3 | CCOC(=O)[C@H](CC(C)C)NC(=O)CCC1CC(OC(=O)NCCc2ccc(F)cc2)CC2(CCCC(COC(=O)NCC3CCCCC3)O2)O1 (stereo not given in full) | 0.0548 | 0.791 (inactive) | 0.239 (inactive) | 0.381 (inactive) | 0.868 (inactive) | 1.42 | -0.148 | -0.0001 | 0.915 | 0.648
4 | Cn1c(=O)n2n(c1=O)[C@H]1[C@H](O)[C@@H]3O[C@@H]3C(=NOCc3ccccc3)[C@H]1CC2 | -0.279 | 0.637 (inactive) | -0.53 (inactive) | -0.0211 (inactive) | 0.383 (inactive) | -0.178 | -0.183 | -0.223 | 0.0523 | 0.378
5 | COc1cccc([C@H]2Oc3ccc(OC)cc3C(=NOC(C)CN3CCCCc4nc(C)c(C)cc43)[C@@H]2O)c1 (stereo not given in full) | 0.292 | -1.77 (inactive) | 0.979 (inactive) | 5.7 (inactive) | 0.323 (inactive) | -0.519 | -0.024 | 0.242 | -0.14 | 0.291
6 | CC(C)CON=C1C[C@@H](O)[C@@H](O)[C@@H]2[C@@H]3C(=O)N(C4CCCCC4)C(=O)[C@@H]3CC[C@@H]12 | -0.146 | -0.82 (inactive) | -0.342 (inactive) | 0.156 (inactive) | 0.147 (inactive) | 0.115 | -0.128 | -0.792 | -0.0797 | -0.318
7 | CO[C@@H]1C=CCC(=O)N2CCC[C@H]2C(=O)OC[C@@H](C)C(=O)OC[C@H]1C | 0.172 | -0.0949 (inactive) | -1.23 (inactive) | -0.0234 (inactive) | 0.2 (inactive) | -0.482 | -0.0762 | -0.0067 | 0.652 | 1.68
8 | CO[C@H]1COC(=O)[C@H](C)NC(=O)CC=C[C@@H](C)[C@H](OC)COC(=O)[C@@H](OCc2ccccc2)C=C[C@@H]1C | -0.0911 | 0.382 (inactive) | 0.213 (inactive) | 0.971 (inactive) | -0.262 (inactive) | -0.697 | -0.0791 | 0.57 | -0.0163 | 0.683
9 | COc1ccc(O[C@H]2C=C[C@@H](c3ccccc3)O[C@@H]2CON=CC[C@@H]2C=C[C@H](OC(C)=O)[C@@H](COC(C)=O)O2)cc1 | 0.0129 | -1.06 (inactive) | -0.705 (inactive) | 1.15 (inactive) | 0.222 (inactive) | 3.65 | -0.176 | -0.107 | -0.26 | 0.328
10 | COc1cccc([C@@H]2Oc3ccc(OC)cc3C(=O)[C@H]2O)c1 | 0.115 | -4.86 (inactive) | -1.15 (inactive) | 5.45 (inactive) | -0.344 (inactive) | 2.33 | -0.152 | 0.496 | 0.42 | 0.813
11 | CCOC(=O)[C@H](Cc1ccccc1)NC(=O)CCC1CC(OC(=O)NCCc2ccc(F)cc2)CC2(CCCC(COC(=O)NCc3ccccc3)O2)O1 (stereo not given in full) | 0.0738 | -0.471 (inactive) | 0.0402 (inactive) | 0.824 (inactive) | 1.63 (inactive) | 0.606 | 0.0074 | 0.409 | 0.129 | 0.952
12 | Cc1cc2c(nc1C)CCCN2CC(O)CN1CCCc2nc(C)c(C)cc21 | 0.424 | 0.135 (inactive) | 0.051 (inactive) | -0.704 (inactive) | -0.875 (inactive) | 0.209 | 0.141 | 0.482 | 1.95 | 0.639
13 | CCOC(=O)[C@H](Cc1ccccc1)NC(=O)CCC1CC(OC(=O)NCCc2ccc(F)cc2)CC2(CCCC(COC(=O)NCC3CCCCC3)O2)O1 (stereo not given in full) | 0.0457 | -0.224 (inactive) | -1.12 (inactive) | 0.29 (inactive) | 0.624 (inactive) | 0.644 | 0.0074 | 0.846 | 0.438 | 1.23
14 | O=c1n(-c2ccccc2)c(=O)n2n1CC[C@@H]1C(=NOCc3ccccc3)[C@H]3O[C@H]3[C@@H](O)[C@@H]12 | 0.18 | 0.492 (inactive) | 0.251 (inactive) | -0.385 (inactive) | -0.314 (inactive) | -0.445 | -0.0695 | -0.614 | -0.315 | -0.0835
15 | CC(C)(C)N1C(=O)[C@H]2[C@H]3[C@H](O)C=CC(=O)[C@@H]3CC[C@H]2C1=O | 0.307 | 0.536 (inactive) | 0.0768 (inactive) | 1.06 (inactive) | -0.0003 (inactive) | 0.4 | -0.128 | 0.281 | 0.252 | 0.521
16 | COc1cccc([C@H]2Oc3ccc(OC)cc3C(=NO[C@@H]3O[C@H](COC(C)=O)[C@@H](OC(C)=O)[C@H](OC(C)=O)[C@H]3OC(C)=O)[C@@H]2O)c1 | 0.186 | -0.202 (inactive) | 0.0537 (inactive) | 0.336 (inactive) | 0.38 (inactive) | -0.0198 | -0.163 | 0.29 | 0.461 | 0.149
17 | COc1ccc(O[C@H]2C=C[C@@H](c3ccccc3)O[C@@H]2CON=C(C)CCC(=O)OC[C@H]2O[C@H](c3ccccc3)C=C[C@@H]2Oc2ccc(OC)cc2)cc1 | -0.874 | -0.461 (inactive) | 0.107 (inactive) | -0.887 (inactive) | 0.593 (inactive) | 0.204 | -0.0136 | -2.42 | -1.43 | 2.02
18 | CC(C)C[C@H](NC(=O)CCC1CC(OC(=O)NCc2cccc3ccccc23)CC2(CCCC(COC(=O)NCc3ccccc3)O2)O1)C(=O)NCC(c1ccccc1)c1ccccc1 (stereo not given in full) | 0.451 | -0.363 (inactive) | -0.434 (inactive) | -0.258 (inactive) | 0.728 (inactive) | 0.396 | -0.0963 | 0.317 | 0.0582 | 0.954
19 | COC(=O)CC=C[C@@H](C)[C@@H](C=NO[C@H](C)c1cn([C@H](CO)Cc2ccccc2)nn1)NS(=O)(=O)c1ccc(C)cc1 | -0.0374 | -1.29 (inactive) | 0.92 (inactive) | 1.98 (inactive) | 0.767 (inactive) | 0.912 | -0.0531 | 0.708 | 1.8 | 0.285
20 | O=C(C=Cc1ccc2c(c1)OCO2)c1ccc(F)cc1 | 0.239 | -1.25 (inactive) | 0.583 (inactive) | 1.28 (inactive) | 0.362 (inactive) | 1.32 | 0.259 | 0.245 | -0.397 | 2.05
21 | CC(CCN1CCCCc2nc(C)c(C)cc21)=NO[C@H](C)c1cn([C@H](CO)Cc2ccccc2)nn1 | 0.101 | -1.11 (inactive) | 0.0152 (inactive) | 2.24 (inactive) | 0.743 (inactive) | 0.0378 | -0.256 | 2.04 | 0.164 | 1.32
22 | C[C@@H](c1ccccc1)N1C(=O)[C@H]2[C@H]3[C@H](O)[C@H](O)CC(=NO[C@@H]4O[C@H](CO)[C@@H](O)[C@H](O)[C@H]4O)[C@H]3CC[C@H]2C1=O | 0.189 | 0.573 (inactive) | -0.104 (inactive) | -0.294 (inactive) | 0.845 (inactive) | 0.152 | -0.142 | 0.225 | 0.249 | 0.457
23 | CCOC(=O)[C@H](CC(C)C)NC(=O)CCC1CC(OC(=O)NCCc2ccc(F)cc2)CC2(CCCC(COC(=O)NCC(c3ccccc3)c3ccccc3)O2)O1 (stereo not given in full) | 0.228 | -0.361 (inactive) | -0.427 (inactive) | -0.438 (inactive) | -0.292 (inactive) | 1.22 | 0.0111 | -0.106 | 0.241 | 0.721
24 | CCCNC(=O)OC[C@H]1O[C@H](CCON=C(C)CCC(=O)OC[C@H]2O[C@H](c3ccccc3)C=C[C@@H]2Oc2ccc(OC)cc2)C=C[C@@H]1Oc1ccc(OC)cc1 | -0.109 | -1.13 (inactive) | -0.665 (inactive) | -0.478 (inactive) | 0.913 (inactive) | 0.728 | -0.125 | -0.694 | -0.243 | -0.137
25 | CCOC(=O)[C@H](CC(C)C)NC(=O)CCC1CC(OC(=O)NCCc2ccc(F)cc2)CC2(CCCC(COC(=O)NCCC(C)C)O2)O1 (stereo not given in full) | -0.0436 | -0.439 (inactive) | 0.288 (inactive) | 0.91 (inactive) | -0.457 (inactive) | 2.06 | -0.0963 | -0.239 | 0.204 | 0.318
26 | CC(=O)OC[C@H]1O[C@H](CCON=C2[C@H]3CCn4c(=O)n(-c5ccccc5)c(=O)n4[C@H]3[C@H](O)[C@@H]3O[C@H]23)C=C[C@@H]1OC(C)=O | 0.282 | -1.89 (inactive) | 2.23 (inactive) | -0.152 (inactive) | -0.0763 (inactive) | -0.0465 | -0.0791 | -0.299 | 0.0319 | 0.789
27 | COC(=O)CC=C[C@@H](C)[C@@H](C=NOC[C@@H](O)[C@H]1O[C@@H]2OC(C)(C)O[C@@H]2[C@H]1O)NS(=O)(=O)c1ccc(C)cc1 | 0.242 | 0.0198 (inactive) | 0.603 (inactive) | -0.245 (inactive) | 0.285 (inactive) | -0.0169 | 0.163 | 0.92 | 0.387 | 0.288
28 | CCOC(=O)[C@H](CC(C)C)NC(=O)CCC1CC(OC(=O)NCc2ccc3c(c2)OCO3)CC2(CCCC(COC(=O)NCC3CCCCC3)O2)O1 (stereo not given in full) | 0.222 | -1.86 (inactive) | -0.0968 (inactive) | -0.0732 (inactive) | 0.389 (inactive) | 0.354 | 0.0471 | 0.0886 | 0.392 | 1.52
29 | CC(C)=NOC[C@@H](C)[C@H](OCc1ccccc1)C(C)C | -0.437 | 0.563 (inactive) | -0.181 (inactive) | 1.17 (inactive) | 0.112 (inactive) | 0.0253 | -0.128 | -0.522 | -0.31 | -0.448
